From PubChem
HttQ103 aggreg = inhibitors of mutant huntingtin aggregate formation in PC12 cells. PC12 HttQ103-GFP aggregates, Acumen cytometry, 40 h. Potency, µM (doses to about 46.1 µM), for inactives: top-dose activity change, negative = inhibition, most hits filed as inhibitors. hit rate 1.1% among 220,000. AID 1688; also: % is scaled to controls: 0 for no effect and ±100 for the full control effect; nearly all actives have a fitted effect of over 60% in size
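Multiplexed with ATP-based cell death, this channel scores GFP aggregates in PC12 cells expressing inducible HTTex1-Q103-GFP. Induction used 100 nM tebufenozide; compounds were tested in concentration series.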
ATXN2 expr inh = reduces ATXN2 reporter expression in HEK-293 cells; hit rate 0.72% among 360,000; Potency, µM (top dose mostly 57 µM), without a hit: top-dose activity change, negative = inhibition, usual class: inhibitors; AID 1745845; HEK-293 ATXN2-luciferase reporter, luminescence, 24 h; also: % is scaled to controls: 0 for no effect and ±100 for the full control effect; nearly all actives have a fitted effect of over 55% in size
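ATXN2-luciferase reporter cells (luciferase flanked by upstream and downstream ATXN2 gene portions) were treated 24 h at 37 °C with compounds at up to 57 uM. SteadyGlo luminescence gave expression; GF-AFC fluorescence gave viability.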
HTT cytoprotect = protects HTT-Q103 PC12 cells, measured by ATP. PC12 HTT-Q103 induced, cytoprotection, ATP luminescence, 40 h. Potency, µM (titrated, usually from 56.4 µM), for the others: cytoprotection (ATP increase), usual class: activators. hit rate 0.14% among 230,000. AID 1471; also: % of control where 0% means no effect; nearly all actives have a fitted effect of over 45% in size
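Huntington model: PC12 line, ecdysone-inducible HTTQ103 exon1–GFP, tebufenozide 100 nM. Test articles in a dose series. Endpoint luminescence from cellular ATP.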
HepG2 tox-1 = kills HepG2 cells in TGF-b inhibitor counter-screen; HepG2 CAGA-GFP viability, ATP luminescence, 18 h; AID 588856; hit rate 0.76% among 410,000; Potency, µM (top dose mostly 46.1 µM), for inactives: at the top dose activity change, negative = cytotoxicity, most hits filed as cytotoxic
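CellTiter-Glo luminescence gave cytotoxicity after 18 hours at 37 degrees C. The cells were HepG2 CAGA-GFP in 1% FBS DMEM, stimulated with 500 pg/mL TGF-beta after compound addition. %Activity was normalised to no-cell wells (complete cell-killing) and DMSO (no toxicity), and curves were fitted and classified.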
TGFb SMAD3 inh = TGF-b pathway inhibition; HepG2 CAGA-GFP TGF-b/SMAD3 reporter, GFP fluorescence, 18 h; TGF-beta stimulated, 500 pg/mL final; AID 588855; Potency, µM (series often up to 46.1 µM), for inactives: top-dose activity, negative = inhibition, hits mostly inhibitors; hit rate 1.2% among 410,000; also: % is scaled to controls: 0 for no effect and ±100 for the full control effect; nearly all actives have a fitted effect of over 65% in size
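Read-out: total well GFP (ex488/em500-530) summed from mean per-cell fluorescence. Cells: HEPG2 CAGA-GFP, 1% FBS DMEM, 18 h at 37 degrees C with 500 pg/mL final TGF-beta. Unstimulated wells served as the full-inhibition control; stimulated DMSO wells = 0%.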
S2 tox = reduces viability in counter-screen for ATXN expression inhibitors; S2 cells (HEK-293 line with an ATXN2-luciferase reporter) viability, CellTiter-Fluor protease fluorescence, 24 h; Potency, µM (series often up to 56.7 µM), hits mostly cytotoxic; hit rate 0.49% among 400,000; also: nearly all actives have a fitted effect of over 40% in size
TGFb confirm = TGF-b pathway inhibition, cherry-pick retest. shares compounds with TGFb SMAD3 inh. HepG2 CAGA-GFP TGF-b reporter, GFP fluorescence, 18 h; cells stimulated with TGF-beta, 500 pg/mL. Potency, µM (doses to about 46.1 µM), for inactives: top-dose activity, negative = inhibition, usual class: inhibitors. hit rate 63% among 1,600; also: % is scaled to controls: 0 for no effect and ±100 for the full control effect; nearly all actives have a fitted effect of over 65% in size
HepG2 tox-2 = toxic to HepG2 cells in TGF-b counterscreen | shares compounds with TGFb SMAD3 inh | HepG2 CAGA-GFP viability, ATP luminescence, 18 h; cells stimulated with TGF-beta, 500 pg/mL | Potency, µM (titrated, usually from 46.1 µM), without a hit: at the top dose activity, negative = cytotoxicity, hits mostly inhibitors | hit rate 27% among 1,600 | AID 720535; also: % is scaled to controls: 0 for no effect and ±100 for the full control effect; nearly all actives have a fitted effect of over 70% in size
TGFb CCL64 inh = orthogonal confirmation of TGF-b inhibitors in CCL64 cells; shares compounds with TGFb SMAD3 inh; hit rate 41% among 1,600; Potency, µM (series often up to 46.1 µM), for the others: at the highest dose activity, negative = inhibition, hits mostly inhibitors; AID 720536; CCL64 CAGA-GFP reporter, TGF-b stimulated, GFP fluorescence, 18 h; also: nearly all actives have a fitted effect of over 65% in size
TGFb COP inh = validation of TGF-b inhibitors in HepG2 COP promoter reporter. shares compounds with TGFb SMAD3 inh. Potency, µM (titrated, usually from 46.1 µM), without a hit: at the highest dose activity, negative = inhibition, most hits filed as inhibitors. HepG2 COP-GFP TGF-b reporter, GFP fluorescence, 18 h; cells stimulated by added recombinant TGF-beta. hit rate 3% among 1,600; also: nearly all actives have a fitted effect of over 70% in size
* hit, by the source's call; i = inactive; ? = inconclusive; . = no result given; [ ] = dose if it differs, or a comment. Compounds with a hit are over-represented: about 2.8% of the library has one in this group of screens. Calls follow the shape of the dose curve; as a rule, active = well fitted curve in the direction sought with a large enough effect; inconclusive = small, poorly fitted or top-dose-only effect, or another doubt; inactive = no such curve, though single readings can be large; an effect the other way counts as inactive or inconclusive. Potency is read from the fitted curve at half-maximal effect.

SMILES | HttQ103 aggreg | ATXN2 expr inh | HTT cytoprotect | HepG2 tox-1 | TGFb SMAD3 inh | S2 tox | TGFb confirm | HepG2 tox-2 | TGFb CCL64 inh | TGFb COP inh
CN(C)c1ccc(/C=c2\[nH]c(=O)/c(=C\c3ccc(N(C)C)cc3)[nH]c2=O)cc1 | . | . | . | -8% | 3% | . | . | . | . | .
COc1ccc(Cl)cc1NC(=O)CSc1nnc(Cc2ccc(C)cc2)c(=O)[nH]1 | . | 5% | . | -16% | 8.9µM* | i | 21µM* | ? | -30% | 35%
N#CCCN(C(=O)CSc1ncccn1)c1ccc2c(c1)OCCO2 | . | . | . | 8% | -6% | ? | . | . | . | .
O=C1N[C@@H](Cc2c[nH]c3ccccc23)COC(=O)[C@H](Cc2ccc(F)cc2)C/C=C\C[C@H]1CC(=O)N(CCO)Cc1ccccc1 | . | ? | . | -8% | ? | ? | . | . | . | .
Cc1ccccc1-c1cc(C(=O)Nc2sc(C(=O)OC(C)C)c(C)c2C#N)c2ccccc2n1 | 4.5µM* | ? | -38% | -35% | 3.5µM* | ? | 5.2µM* | 1.5µM* | 5.8µM* | 55%
COc1ccc2c(c1)c(CC(=O)OC/C=C(\C)CC/C=C(\C)CCC=C(C)C)c(C)n2C(=O)c1ccc(Cl)cc1 | . | ? | . | . | . | i | . | . | . | .
Cc1ccc(S(=O)(=O)N2CCN(CCc3ccccc3)CC2)c(C)c1 | . | -10% | . | -10% | ? | i | 23µM* | ? | ? | 8%
COc1ccc(C(CC(=O)O)c2ccc3c(c2)OCO3)cc1 (stereo unspecified) | . | -20% | . | 8% | -5% | i | . | . | . | .
CN(C)C(=O)c1cccc(-c2cnc3c(NC=O)cc(-c4ccccc4Cl)cn23)c1 | . | -24% | . | -17% | 13µM* | 11µM* | 16µM* | -15% | ? | 34%
O=[N+]([O-])c1ccc(N/N=C/c2cccnc2)cc1 | . | -1% | . | -14% | 10µM* | i | 10µM* | ? | 5% | 27%
O=C(c1cccs1)N(Cc1nc2sc3c(c2c(=O)[nH]1)CCCC3)C1CCCC1 | ? | -5% | -24%[10 µM] | 1% | ? | ? | ? | ? | ? | 29%
COc1cc(C(=O)OC(COCCC(C)C)CN2CCOCC2)cc(OC)c1OC (stereo unspecified) | . | 1% | . | . | . | i | . | . | . | .
Cc1cc(=O)[nH]c2ccc(Cl)cc12 | 9% | -10% | -1% | -24% | 15% | i | . | . | . | .
CCN1C(C)=C(C(=O)OC)C(c2ccccc2)N2C(=O)[C@@]3(C(=O)OC)O[C@@]12C1C(=O)N(C)C(=O)C13 (stereo partly specified) | . | . | -5%[10 µM] | . | . | . | . | . | . | .
COc1ccccc1C1CN(Cc2c(C)nc3sccn23)Cc2ccccc2O1 (stereo unspecified) | . | . | . | . | . | i | . | . | . | .
CC[C@@H]1/C=C(\C)C[C@H](C)C[C@H](OC)[C@H]2O[C@@](O)(C(=O)C(=O)N3CCCC[C@H]3C(=O)O[C@H](/C(C)=C/[C@@H]3CC[C@H](Cl)[C@H](OC)C3)[C@H](C)[C@@H](O)CC1=O)[C@H](C)C[C@@H]2OC | -8% | . | 7% | . | . | . | . | . | . | .
Cc1cc(=O)[nH]c2cc(O)ccc12 | 1% | 2% | -14%[10 µM] | -45% | 0% | i | . | . | . | .
O=C(O)C1CCCN1S(=O)(=O)c1cccc2cccnc12 (stereo unspecified) | . | . | 1% | . | . | . | . | . | . | .
CCN(CC)C(=O)[C@H]1C[C@H](CC(=O)NC/C=C(\C)CCC=C(C)C)C(=O)N2CCc3c([nH]c4cc(CCC(=O)N(C)C)ccc34)[C@]12C | . | ? | . | -23% | 13µM* | ? | 23µM* | ? | ? | 55%
COc1ccc(Nc2nnc(-c3ccc(C)cc3)c3ccccc23)cc1C(=O)N1CCCCC1 | -26% | ? | 6%[10 µM] | -21% | 16µM* | ? | -88% | ? | ? | 45%
Cc1cc(C)nc(/N=C(\N)Nc2ccc(OCc3ccccc3)cc2)n1 | 27%[9.22 µM] | ? | 43%[10 µM] | -24% | 0.25µM* | ? | 0.18µM* | ? | 18µM* | 99%
CCOC(=O)C1=C[C@@H](C(C)(C)C)N(S(=O)(=O)c2ccc([N+](=O)[O-])cc2)[C@H]1c1ccccc1 | . | -20% | . | -15% | ? | i | ? | -3% | ? | -1%
C=CCn1c(O)c(N=NC(=S)Nc2ccc(OC)cc2)c2ccccc21 | ? | ? | . | -30% | ? | ? | ? | ? | ? | -12%
Cc1ccc(SCC(CC(C)C)N2CCN(C)CCC2=O)cc1 (stereo unspecified) | . | . | . | -21% | -7% | . | . | . | . | .
